The source made the active and inactive calls. Unless noted, the rule behind the calls is not given here.
What was measured:
[1] = compounds binding Alexa647 anti-His antibody – biochemical, small-molecule microarray, 635 nm fluorescence, artefact control for SMM control protein annotation, primary screen (AID 1128); settings: higher = more signal;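 note: score merges feature fluorescence with signal-to-noise for each printed compound spot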
[2] = system: Human papillomavirus type 1a E7 protein (residues 1-88); assay: HPV1a E7 small-molecule binders, primary screen, biochemical, small-molecule microarray, residues 1-88, 635 nm (AID 1129); settings: small-molecule microarray binding, fluorescence 635 nm; higher = more signal
[3] = biological target: Focal adhesion kinase 1 (Homo sapiens) (UniProt Q05397); assay: PTK2 protein binding on printed compound slides – biochemical, small-molecule microarray, 635/667 nm fluorescence, BSA, DTT, primary screen (AID 1130); settings: 635 nm fluorescence, higher = more signal;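 note: composite of spot emission at 667 nm and signal to noise over triplicate slides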
Chain of Focal adhesion kinase 1 (Homo sapiens) (Q05397 whole entry, looked up): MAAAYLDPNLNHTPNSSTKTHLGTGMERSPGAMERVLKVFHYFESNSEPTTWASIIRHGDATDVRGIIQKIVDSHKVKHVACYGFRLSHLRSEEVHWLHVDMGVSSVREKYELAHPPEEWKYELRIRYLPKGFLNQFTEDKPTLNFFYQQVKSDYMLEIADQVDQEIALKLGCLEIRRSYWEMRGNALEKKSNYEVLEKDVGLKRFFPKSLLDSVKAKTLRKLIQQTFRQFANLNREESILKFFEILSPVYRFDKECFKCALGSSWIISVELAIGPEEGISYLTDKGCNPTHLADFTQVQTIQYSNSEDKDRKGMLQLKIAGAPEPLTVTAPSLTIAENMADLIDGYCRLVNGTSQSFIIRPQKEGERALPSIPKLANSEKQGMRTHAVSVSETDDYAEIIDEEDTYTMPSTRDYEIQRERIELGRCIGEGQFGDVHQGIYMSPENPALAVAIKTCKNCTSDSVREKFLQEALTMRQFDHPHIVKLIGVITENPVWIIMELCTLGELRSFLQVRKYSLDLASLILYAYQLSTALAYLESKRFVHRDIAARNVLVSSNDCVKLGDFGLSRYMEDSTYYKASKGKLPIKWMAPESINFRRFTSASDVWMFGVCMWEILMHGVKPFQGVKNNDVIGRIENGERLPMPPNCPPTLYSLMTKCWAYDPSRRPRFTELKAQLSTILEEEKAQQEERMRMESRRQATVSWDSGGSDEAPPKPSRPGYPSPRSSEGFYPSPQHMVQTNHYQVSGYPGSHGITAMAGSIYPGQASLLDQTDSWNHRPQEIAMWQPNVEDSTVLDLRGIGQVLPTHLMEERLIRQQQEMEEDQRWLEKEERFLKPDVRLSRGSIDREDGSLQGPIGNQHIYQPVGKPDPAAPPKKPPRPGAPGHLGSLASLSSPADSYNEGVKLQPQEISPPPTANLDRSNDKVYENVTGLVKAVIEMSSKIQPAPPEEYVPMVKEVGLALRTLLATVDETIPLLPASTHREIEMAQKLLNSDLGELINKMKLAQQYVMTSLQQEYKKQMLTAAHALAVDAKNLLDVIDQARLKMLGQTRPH

[4] = system: Fibrinogen (Alexa647-labelled); assay: Alexa647-fibrinogen binding to printed small molecules – biochemical, small-molecule microarray, 635/667 nm fluorescence, artefact control for SMM control-protein annotation, profiling panel (AID 1131); settings: fibrinogen-A647 binding fluorescence, higher = more signal;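 note: z-score merges 667 nm fluorescence with per-spot signal-to-noise over triplicate slides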
[5] = biological target: Follistatin (Homo sapiens) (UniProt P19883); assay: FST protein binding to printed compounds – biochemical, small-molecule microarray, 635/667 nm fluorescence, primary screen (AID 1132); settings: 635 nm fluorescence, higher = more signal
Chain of Follistatin (Homo sapiens) (P19883 whole entry, looked up): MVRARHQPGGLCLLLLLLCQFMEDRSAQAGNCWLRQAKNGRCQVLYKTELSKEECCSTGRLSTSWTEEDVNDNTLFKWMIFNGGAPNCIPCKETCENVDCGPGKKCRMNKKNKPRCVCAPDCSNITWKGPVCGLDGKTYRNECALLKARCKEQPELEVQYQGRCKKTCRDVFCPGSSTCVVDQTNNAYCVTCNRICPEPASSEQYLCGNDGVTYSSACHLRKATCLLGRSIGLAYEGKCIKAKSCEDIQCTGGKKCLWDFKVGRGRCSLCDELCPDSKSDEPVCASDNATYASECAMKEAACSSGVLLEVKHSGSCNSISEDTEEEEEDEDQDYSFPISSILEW

[6] = biological target: Fibroblast growth factor 2 (Homo sapiens) (UniProt P09038); assay: basic fibroblast growth factor binding to printed compounds – biochemical, small-molecule microarray, 635/667 nm fluorescence, primary screen (AID 1133); settings: FGF2, fluorescence 635/667, higher = more signal
Chain of Fibroblast growth factor 2 (Homo sapiens) (P09038 whole entry, looked up): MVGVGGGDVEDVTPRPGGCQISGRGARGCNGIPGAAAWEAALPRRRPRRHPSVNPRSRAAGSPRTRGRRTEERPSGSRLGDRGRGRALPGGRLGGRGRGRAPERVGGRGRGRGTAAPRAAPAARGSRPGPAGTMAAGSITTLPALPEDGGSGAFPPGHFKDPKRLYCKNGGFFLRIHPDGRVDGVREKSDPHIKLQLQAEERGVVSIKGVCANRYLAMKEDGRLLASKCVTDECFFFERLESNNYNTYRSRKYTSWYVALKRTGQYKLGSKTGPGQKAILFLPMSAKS

[7] = JC-1 mitochondrial potential readout, lung cancer cells – cell-based, A549, JC-1 fluorescence, basal, 24 h, 100 nL, profiling panel (AID 1138); settings: higher = more signal;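 note: A549 lung adenocarcinoma cells under basal conditions with no added stimulus; test concentration not given here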
Lefty1 = Lefty1 protein binding to printed compounds – biochemical, small-molecule microarray, 635/667 nm fluorescence, primary screen (AID 1139); settings: fluorescence 635/667, higher = more signal
[8] = system: wheat germ agglutinin (Triticum aestivum), Alexa647-labelled; assay: Alexa647-WGA lectin binding to printed small molecules – biochemical, small-molecule microarray, 635/667 nm fluorescence, artefact control for SMM control-protein annotation, profiling panel (AID 1140); settings: WGA-A647 binding, 635 nm fluorescence, higher = more signal;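 note: score merges 667 nm feature emission with signal to noise over triplicate slides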
[9] = biological target: Luciferin 4-monooxygenase (Photinus pyralis) (UniProt P08659); assay: inhibition of purified Photinus pyralis luciferase – biochemical, luminescence, purified enzyme, 2006 set, primary screen (AID 1141); settings: purified firefly luciferase, SteadyGlo luminescence, 30 min; higher = more signal, called active from +8 up or from −8 down;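 note: cell-free assay with purified firefly luciferase at 100 ng per well in PBS; test concentration not given here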
Chain of Luciferin 4-monooxygenase (Photinus pyralis) (P08659 whole entry, looked up): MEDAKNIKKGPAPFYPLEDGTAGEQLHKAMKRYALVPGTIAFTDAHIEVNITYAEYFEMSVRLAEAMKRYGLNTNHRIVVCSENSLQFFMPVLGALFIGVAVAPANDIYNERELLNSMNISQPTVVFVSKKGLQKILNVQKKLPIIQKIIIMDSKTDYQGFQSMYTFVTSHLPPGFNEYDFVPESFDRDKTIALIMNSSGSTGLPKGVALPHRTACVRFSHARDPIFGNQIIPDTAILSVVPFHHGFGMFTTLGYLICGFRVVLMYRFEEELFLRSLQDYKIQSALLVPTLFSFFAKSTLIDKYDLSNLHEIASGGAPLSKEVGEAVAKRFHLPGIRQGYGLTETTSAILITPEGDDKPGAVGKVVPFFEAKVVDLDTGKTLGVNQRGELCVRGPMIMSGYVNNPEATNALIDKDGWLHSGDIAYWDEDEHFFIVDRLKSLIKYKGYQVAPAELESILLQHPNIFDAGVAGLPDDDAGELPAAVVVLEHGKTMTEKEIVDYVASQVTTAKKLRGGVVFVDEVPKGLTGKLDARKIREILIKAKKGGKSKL

[10] = system: Wnt5a (protein binding on small-molecule microarray); assay: small molecules binding Wnt5a protein – biophysical, small-molecule microarray, 635/667 nm fluorescence, primary screen (AID 1142); settings: 635 nm fluorescence, higher = more signal;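 note: fluorescence read at 667 nm with signal to noise per printed feature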
[11] = ATP-based viability of Huh7 replicon cells – cell-based, CellTiter-Glo luminescence, basal, 48 h, cytotoxicity control for HCV replication inhibitor project, primary screen (AID 1143); settings: higher = more signal, called active from +8 up or from −8 down;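 note: Huh7 hepatoma cells carrying a hepatitis C replication reporter with no stimulus; test concentration not given here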
[12] = Pseudomonas biofilm growth suppression – PAO1 strain, BacTiter-Glo luminescence, LB-PBS, primary screen (AID 1144); settings: P. aeruginosa PAO1 biofilm, 12 h, higher = more signal
[13] = basal CRE-LacZ reporter activity in PC12 – cell-based, unstimulated, primary screen (AID 1145); settings: no forskolin, luminescence, 4.5 h, higher = more signal, called active from +8 up or from −8 down
[14] = forskolin-driven CRE-LacZ activity in PC12 – cell-based, CRE-LacZ reporter, forskolin-stimulated, primary screen (AID 1146); settings: luminescence, 4.5 h, higher = more signal, called active from +8 up or from −8 down;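 note: PC12 cells with 6xCRE LacZ reporter stimulated by forskolin 10 µM; beta-galactosidase reporter signal reflecting CREB driven transcription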
[15] = biological target: Streptavidin (Streptomyces avidinii) (UniProt P22629); assay: compounds binding control protein streptavidin – biophysical, small-molecule microarray, 635/667 nm fluorescence, artefact control for SMM compound annotation, primary screen (AID 1147); settings: higher = more signal;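 note: signal reflects streptavidin binding to arrayed compounds as a control protein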
Chain of Streptavidin (Streptomyces avidinii) (P22629 whole entry, looked up): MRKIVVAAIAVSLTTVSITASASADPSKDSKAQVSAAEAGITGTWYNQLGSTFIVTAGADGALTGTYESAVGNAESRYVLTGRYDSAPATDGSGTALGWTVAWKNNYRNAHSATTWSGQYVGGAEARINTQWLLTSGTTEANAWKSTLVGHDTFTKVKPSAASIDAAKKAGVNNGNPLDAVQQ

[16] = probe aInhba binding on compound microarray – biochemical, small-molecule microarray, 635/667 nm fluorescence, primary screen (AID 1148); settings: higher = more signal;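 note: score merges 667nm spot fluorescence with signal-to-noise for antibody binding to printed compounds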
Torsin-1A (Homo sapiens) [17] = biological target: Torsin-1A (Homo sapiens) (UniProt O14656); assay: TOR1A wild-type binding on microarray – cell lysate, small-molecule microarray, lysate, 635/667 nm, primary screen (AID 1149); settings: COS7 hTOR1A-WT lysate, 635 nm fluorescence, higher = more signal
Chain of Torsin-1A (Homo sapiens) (O14656 whole entry, looked up): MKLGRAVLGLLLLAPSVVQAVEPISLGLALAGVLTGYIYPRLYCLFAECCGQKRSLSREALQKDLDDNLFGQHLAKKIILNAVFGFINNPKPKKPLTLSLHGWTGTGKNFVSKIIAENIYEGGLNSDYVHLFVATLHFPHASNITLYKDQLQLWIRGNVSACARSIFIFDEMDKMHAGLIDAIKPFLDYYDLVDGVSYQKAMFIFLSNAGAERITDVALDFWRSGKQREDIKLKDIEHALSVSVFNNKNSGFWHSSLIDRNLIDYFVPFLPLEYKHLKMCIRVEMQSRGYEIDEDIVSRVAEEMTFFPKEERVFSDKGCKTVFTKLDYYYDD

Torsin-1A (Homo sapiens) [18] = biological target: Torsin-1A (Homo sapiens) (UniProt O14656); assay: torsin A mutant lysate binding on microarrays – cell lysate, small-molecule microarray, COS7 lysate, 635/667 nm fluorescence, primary screen (AID 1150); settings: COS7 hTOR1A mutant lysate, 635 nm fluorescence, higher = more signal;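 note: score pools 667 nm emission and signal to noise measuring lysate protein binding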
[19] = system: Sonic hedgehog protein (Shh); assay: Sonic hedgehog microarray binding compounds – biochemical, small-molecule microarray, 635/667 nm fluorescence, primary screen (AID 1151); settings: 635 nm fluorescence, higher = more signal;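 note: Shh protein binding to compounds spotted on small-molecule microarray slides; score combines spot fluorescence intensity with signal-to-noise across triplicate slides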

Row | Structure (SMILES) | composite z-score [1] | composite z-score [2] | composite z-score [3] | composite z-score [4] | composite z-score [5] | composite z-score [6] | z-score [7] | composite z-score (Lefty1) | composite z-score [8] | z-score [9] | composite z-score [10] | z-score [11] | z-score [12] | z-score [13] | z-score [14] | composite z-score [15] | composite z-score [16] | composite z-score (Torsin-1A (Homo sapiens) [17]) | composite z-score (Torsin-1A (Homo sapiens) [18]) | composite z-score [19]
1 | CN1C(=O)C2C=CC(C(O)C3CCCCC3)N(N(c3ccccc3)c3ccccc3)C2C1=O (stereo not given) | -0.392 | -1.14 | 0.0064 | -0.702 | -0.885 | -0.732 | 0.131 | -1.6 | 0.517 | 0.135 (inactive) | 0.0957 | 0.673 (inactive) | 0.0683 (inactive) | -0.333 (inactive) | 0.355 (inactive) | -0.0316 | 0.596 | -0.08 | 0.0415 | -0.298
2 | COc1ccc([Si](C)(C)[C@@H]2[C@@H](CCO)O[C@]3(C(=O)N(Cc4ccccc4)c4ccc(N5C(=O)COc6ccccc65)cc43)[C@H]2C)cc1 | 0.807 | 1.13 | 0.294 | 0.191 | 0.197 | -0.177 | -0.081 | 0.351 | 0.622 | 0.806 (inactive) | 0.0063 | -6.38 (inactive) | -0.617 (inactive) | -0.636 (inactive) | 0.0638 (inactive) | 0.104 | -0.0832 | -0.0843 | -0.309 | 0.693
3 | CCOC(=O)C1=CC[C@@H](c2cccc(Br)c2)N(S(=O)(=O)c2ccc(C)cc2)[C@H]1c1ccc([N+](=O)[O-])cc1 | 0.822 | 1.22 | 0.359 | 1.01 | 0.782 | 0.873 | 1.99 | 0.726 | 0.743 | 1.96 (inactive) | 0.559 | -2.18 (inactive) | -0.314 (inactive) | -0.63 (inactive) | 0.115 (inactive) | 1.22 | 0.157 | 0.907 | 0.469 | 0.778
4 | COc1cccc(C)c1NC(=O)O[C@H]1[C@H](OC(=O)Nc2ccccc2)[C@H](OC(=O)Nc2ccccc2)[C@@H](OC)O[C@@H]1CO | 1.44 | 1.26 | 1.01 | 0.442 | 0.615 | -0.21 | 0.138 | -0.337 | 0.861 | -0.852 (inactive) | 0.0166 | -5.44 (inactive) | 0.365 (inactive) | 0.904 (inactive) | -1.49 (inactive) | 1.69 | 0.0301 | 0.513 | 1.05 | 0.349
5 | C=C(/C(=C/C[C@@H](OC(=O)c1ccncc1)c1cccc(OCCO)c1)c1cc(C(=O)OC)ccc1OC)C(C)C | 1.01 | 1.13 | -0.165 | 0.366 | 0.525 | 1.43 | 4.89 | 0.879 | 0.487 | -1.88 (inactive) | -0.0958 | -1.82 (inactive) | -0.634 (inactive) | 26.8 (active) | -1.07 (inactive) | 0.179 | -0.0695 | 0.227 | 0.868 | 1.64
6 | Cc1ccccc1C(O)C1C=CC2C(=O)N(Cc3ccccc3)C(=O)C2N1n1cnnc1 (stereo not given) | 1.54 | 1.05 | -0.0602 | 1.02 | 1.07 | 0.188 | -0.478 | 0.694 | 0.429 | 1.39 (inactive) | 0.166 | -0.293 (inactive) | -1.45 (inactive) | -0.667 (inactive) | 0.688 (inactive) | 0.0691 | -0.0986 | 0.374 | 0.755 | 0.59
7 | CC(=O)NCCCC[C@@H]1NC(=O)[C@@H]2C[C@H](C(=O)NCCCC[N+](C)(C)C)[C@H](c3cccc(OCCO)c3)N2C1=O | 1.5 | -0.411 | 0.164 | -1.39 | 1.4 | 1.57 | -0.251 | 0.512 | 0.994 | 0.0595 (inactive) | 0.198 | -0.283 (inactive) | -0.192 (inactive) | -0.532 (inactive) | -0.441 (inactive) | -0.407 | -0.0471 | 2.44 | 1.83 | 1.89
8 | C[N+](C)(C)CCCC[C@@H]1NC(=O)[C@@H]2C[C@H](C(=O)O)[C@H](c3cccc(OCCO)c3)N2C1=O | 0.0065 | -0.586 | -0.466 | -1.46 | 1.45 | 1.5 | 1.08 | 0.135 | 0.218 | -1.99 (inactive) | -0.0257 | -0.63 (inactive) | -0.773 (inactive) | -0.671 (inactive) | -0.471 (inactive) | -1.01 | -0.179 | 0.405 | 0.171 | 0.976
9 | COCCOC(=O)N1C(=O)[C@@]2(c3cc(C#CCCO)ccc31)[C@H](c1ccc(OCCO)cc1)N1[C@H](c3ccccc3)[C@H](c3ccccc3)OC(=O)[C@H]1[C@@H]2C(=O)N1CCc2cc(OC)c(OC)cc2C1 | 1.2 | 1.19 | 0.81 | 0.249 | 1.22 | 1.11 | -0.633 | 1.08 | 0.0877 | -0.856 (inactive) | 0.359 | -0.415 (inactive) | -0.66 (inactive) | -0.231 (inactive) | -0.196 (inactive) | 0.402 | 0.153 | 0.637 | 0.748 | 1.37
10 | O=C(NCc1ccccc1)[C@]1(Cc2ccccc2)N=C(c2ccc(OCCCO)cc2)O[C@@H]1c1ccccc1 | 2.31 | 1.2 | 0.121 | 0.817 | -0.0037 | -0.0759 | 2 | -0.501 | 0.648 | -0.794 (inactive) | 0.53 | -4.62 (inactive) | -0.621 (inactive) | -0.0576 (inactive) | -1.02 (inactive) | 0.621 | 0.0053 | -0.0377 | 0.621 | -0.468

— PubChem BioAssay
